# Measurements as given in PubChem BioAssay (NCATS).
# Where “and” joins values, the source holds several entries; their conditions need not be identical. Equal values may be shown once. Inconclusive results are not listed. Calls of active or inactive are those of the source. Unless noted, calls follow the shape of the full dose curve.
# Key:
# [1] = target: Estrogen receptor (Homo sapiens) (UniProt P03372); assay: qHTS assay for small molecule antagonists of estrogen receptor alpha signaling (AID 588513; active = well fitted curve in the direction sought with a large enough effect in the signal ratio, with a control signal flat, not every such curve was filed as active; the % refers to the signal ratio; also: % is scaled to controls: 0 for no effect and ±100 for the full control effect)
# Estrogen receptor (Homo sapiens), sequence (P03372 whole entry, looked up): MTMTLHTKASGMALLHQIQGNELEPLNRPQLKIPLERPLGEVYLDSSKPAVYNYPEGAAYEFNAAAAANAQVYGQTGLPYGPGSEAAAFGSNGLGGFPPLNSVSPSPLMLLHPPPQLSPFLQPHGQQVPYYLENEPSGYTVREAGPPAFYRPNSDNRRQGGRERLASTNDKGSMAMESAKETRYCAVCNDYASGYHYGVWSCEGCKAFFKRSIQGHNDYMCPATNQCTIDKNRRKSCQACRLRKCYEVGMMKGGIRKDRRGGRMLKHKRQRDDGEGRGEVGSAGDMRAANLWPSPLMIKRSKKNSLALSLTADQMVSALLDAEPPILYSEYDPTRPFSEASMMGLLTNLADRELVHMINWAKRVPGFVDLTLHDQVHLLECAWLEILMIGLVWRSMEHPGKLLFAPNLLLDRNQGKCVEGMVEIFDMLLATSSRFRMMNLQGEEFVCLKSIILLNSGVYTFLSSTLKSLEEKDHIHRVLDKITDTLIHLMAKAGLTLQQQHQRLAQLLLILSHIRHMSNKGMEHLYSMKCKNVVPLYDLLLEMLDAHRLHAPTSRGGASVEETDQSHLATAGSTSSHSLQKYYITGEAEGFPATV
# Summary of the method: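 Antagonist-mode qHTS in ER-alpha-UAS-bla HEK 293 cells: compound titration, 0.5nM estradiol for 18 h, CCF4 fluorescence, Hill-derived IC50.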
# [2] = target: Estrogen receptor (Homo sapiens) (UniProt P03372); assay: qHTS assay for small molecule agonists of estrogen receptor alpha signaling (AID 588514);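 also: 0% = vehicle only and 100% = reference agonist; nearly all actives have a fitted effect of over 70% in size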
# Summary of the method: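 ER-alpha-UAS-bla GripTite HEK 293 cells in medium with 2% charcoal/dextran-treated FBS were treated with compound titrations at 37 C for 18 hrs; beta-lactamase reporter read by CCF4 fluorescence after 2 hrs at RT.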
# [3] = target: Peroxisome proliferator-activated receptor delta (Homo sapiens) (UniProt Q03181); assay: qHTS assay for small molecule agonists of peroxisome proliferator-activated receptor delta signaling (AID 588534);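 also: 0% = DMSO basal wells and 100% = positive control agonist at 10 µM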
# Peroxisome proliferator-activated receptor delta (Homo sapiens), sequence (Q03181 whole entry, looked up): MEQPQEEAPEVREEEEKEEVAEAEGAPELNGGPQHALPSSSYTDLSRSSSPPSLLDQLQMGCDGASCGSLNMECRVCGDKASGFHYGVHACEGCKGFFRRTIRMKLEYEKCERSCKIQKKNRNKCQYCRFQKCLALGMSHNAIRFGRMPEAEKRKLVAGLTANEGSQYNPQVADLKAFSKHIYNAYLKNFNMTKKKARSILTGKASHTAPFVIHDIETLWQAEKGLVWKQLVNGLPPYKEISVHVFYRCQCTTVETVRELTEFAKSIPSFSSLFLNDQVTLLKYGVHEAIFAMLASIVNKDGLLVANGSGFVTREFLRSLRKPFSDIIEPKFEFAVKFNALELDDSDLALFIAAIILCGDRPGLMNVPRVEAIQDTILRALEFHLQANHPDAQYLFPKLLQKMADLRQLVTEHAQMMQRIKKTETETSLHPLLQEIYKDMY
# Summary of the method: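 Cell-based beta-lactamase reporter assay run in agonist mode: cells seeded and incubated 5 hrs at 37 C, compounds added and incubated 18 hrs at 37 C. CCF4 dye fluorescence read after 2 hrs at RT; EC50 and efficacy from Hill fits.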
# [4] = qHTS assay for small molecule antagonists of peroxisome proliferator-activated receptor delta signaling (AID 588535); settings: HEK293T PPARd-UAS-bla, beta-lactamase FRET ratio, 18 h; 460 nm channel;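 also: cells co-treated with a PPAR-delta agonist as stimulator during compound exposure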
# Summary of the method: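 Cell-based beta-lactamase assay in antagonist mode: 4000 HEK293T PPAR-delta-UAS-bla cells per well, 5 hr preincubation then 18 hr compound incubation at 37 C. IC50 obtained by Hill equation fitting.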
# [5] = target: Peroxisome proliferator-activated receptor gamma (Homo sapiens) (UniProt P37231); assay: qHTS assay for small molecule antagonists of peroxisome proliferator-activated receptor gamma signaling (AID 588537; active = well fitted inhibition curve with a large enough effect in the signal ratio, with a control signal flat, not every such curve was filed as active; the % refers to the signal ratio;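 also: reporter cells co-stimulated with 50 nM rosiglitazone agonist during compound treatment; % of control where 0% means no effect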)
# Peroxisome proliferator-activated receptor gamma (Homo sapiens), sequence (P37231 whole entry, looked up): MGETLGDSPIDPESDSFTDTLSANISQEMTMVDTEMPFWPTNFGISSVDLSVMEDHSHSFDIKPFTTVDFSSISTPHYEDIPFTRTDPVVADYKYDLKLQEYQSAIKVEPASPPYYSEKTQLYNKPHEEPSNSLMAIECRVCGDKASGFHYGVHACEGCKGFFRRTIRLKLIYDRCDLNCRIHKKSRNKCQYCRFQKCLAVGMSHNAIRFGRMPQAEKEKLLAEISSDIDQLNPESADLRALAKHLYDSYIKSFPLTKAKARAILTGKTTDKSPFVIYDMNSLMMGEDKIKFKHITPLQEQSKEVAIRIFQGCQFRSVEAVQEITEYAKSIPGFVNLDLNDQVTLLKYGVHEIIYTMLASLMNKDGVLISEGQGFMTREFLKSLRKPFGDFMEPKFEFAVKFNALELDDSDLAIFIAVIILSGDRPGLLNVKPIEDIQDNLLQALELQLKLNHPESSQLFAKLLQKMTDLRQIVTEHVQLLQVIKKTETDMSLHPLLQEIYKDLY
# Summary of the method: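 Inhibitors of agonist-stimulated UAS-bla reporter activity were sought in HEK293 cells; rosiglitazone (50 nM) defined full signal and DMSO baseline. Curves fitted to Hill model gave IC50 and efficacy.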
# [6] = target: Vitamin D3 receptor (Homo sapiens) (UniProt P11473); assay: qHTS assay for small molecule antagonists of vitamin D receptor signaling (AID 588541);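 also: receptor activated by calcitriol during compound treatment; series mostly up to about 77 µM; % is scaled to controls: 0 for no effect and ±100 for the full control effect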
# Vitamin D3 receptor (Homo sapiens), sequence (P11473 whole entry, looked up): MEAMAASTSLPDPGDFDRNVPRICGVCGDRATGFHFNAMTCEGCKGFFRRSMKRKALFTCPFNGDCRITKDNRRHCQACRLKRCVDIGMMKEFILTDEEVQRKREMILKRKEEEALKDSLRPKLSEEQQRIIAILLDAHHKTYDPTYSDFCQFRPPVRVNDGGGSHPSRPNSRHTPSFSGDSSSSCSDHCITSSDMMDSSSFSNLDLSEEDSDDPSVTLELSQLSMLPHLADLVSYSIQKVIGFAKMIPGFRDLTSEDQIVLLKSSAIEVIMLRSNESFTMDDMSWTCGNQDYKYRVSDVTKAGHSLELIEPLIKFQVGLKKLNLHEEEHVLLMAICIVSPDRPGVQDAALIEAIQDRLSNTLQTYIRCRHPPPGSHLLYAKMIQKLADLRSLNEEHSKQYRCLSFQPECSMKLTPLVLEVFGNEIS
# Summary of the method: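 Antagonist-mode beta-lactamase reporter assay: HEK293T VDR-UAS-bla cells were exposed to titrated compound alongside 1-alpha,25-dihydroxyvitamin D3 at 3 nM final for 16 h. Values were normalized to the 50 nM agonist control and DMSO basal, with IC50 and efficacy from Hill equation fits.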
# [7] = target: Retinoic acid receptor RXR-alpha (Homo sapiens) (UniProt P19793); assay: qHTS assay for small molecule agonists of retinoid X receptor alpha signaling (AID 588544);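 also: 0% = DMSO basal wells and 100% = reference agonist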
# Retinoic acid receptor RXR-alpha (Homo sapiens), sequence (P19793 whole entry, looked up): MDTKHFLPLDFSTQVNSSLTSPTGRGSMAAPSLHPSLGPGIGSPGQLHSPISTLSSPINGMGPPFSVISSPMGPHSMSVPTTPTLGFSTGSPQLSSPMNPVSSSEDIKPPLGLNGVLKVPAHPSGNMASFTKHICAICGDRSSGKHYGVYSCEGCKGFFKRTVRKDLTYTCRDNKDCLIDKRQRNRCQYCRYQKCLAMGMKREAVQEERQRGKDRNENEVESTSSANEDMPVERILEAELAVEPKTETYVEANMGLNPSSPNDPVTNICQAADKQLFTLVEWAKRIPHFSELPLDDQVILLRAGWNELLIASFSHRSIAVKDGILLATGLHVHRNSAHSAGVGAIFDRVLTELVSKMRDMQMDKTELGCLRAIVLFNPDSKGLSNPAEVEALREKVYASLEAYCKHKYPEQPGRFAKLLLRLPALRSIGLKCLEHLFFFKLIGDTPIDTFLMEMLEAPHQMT
# [8] = target: Thyroid hormone receptor beta (Homo sapiens) (UniProt P10828); assay: qHTS assay for small molecule agonists of thyroid hormone receptor beta signaling (AID 588545)
# Thyroid hormone receptor beta (Homo sapiens), sequence (P10828 whole entry, looked up): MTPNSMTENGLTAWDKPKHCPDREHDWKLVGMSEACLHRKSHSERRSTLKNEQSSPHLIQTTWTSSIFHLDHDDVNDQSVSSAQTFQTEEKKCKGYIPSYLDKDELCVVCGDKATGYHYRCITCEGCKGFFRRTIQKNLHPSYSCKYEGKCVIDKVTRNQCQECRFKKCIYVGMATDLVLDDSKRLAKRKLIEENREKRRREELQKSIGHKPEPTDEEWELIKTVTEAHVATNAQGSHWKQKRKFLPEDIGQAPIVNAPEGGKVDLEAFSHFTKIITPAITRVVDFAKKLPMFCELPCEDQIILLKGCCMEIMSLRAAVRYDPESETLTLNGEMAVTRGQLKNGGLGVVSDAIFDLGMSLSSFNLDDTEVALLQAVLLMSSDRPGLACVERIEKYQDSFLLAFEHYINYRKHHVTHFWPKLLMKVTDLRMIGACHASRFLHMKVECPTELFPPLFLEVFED
# Summary of the method: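 Agonist-mode beta-lactamase reporter assay, HEK 293 cells, 2% charcoal/dextran FBS; cells plated 4 hrs, compound 18 hrs at 37 C, CCF4 2 hrs RT. Normalized to 10 nM T3 (100%) and DMSO (0%); Hill fit gives EC50, efficacy.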
# [9] = qHTS assay for small molecule antagonists of retinoid X receptor alpha signaling (AID 588546; active = well fitted inhibition curve with a large enough effect in the signal ratio, with a control signal flat, not every such curve was filed as active; the % refers to the signal ratio;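 also: cells stimulated with 9-cis-retinoic acid as agonist; % is scaled to controls: 0 for no effect and ±100 for the full control effect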); settings: HEK293T RXRa-UAS-bla, beta-lactamase ratio, antagonist mode; measured here: W530 green channel, cytotoxicity proxy
# Summary of the method: (§1)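 Beta-lactamase reporter inhibition, read as CCF4 fluorescence ratio (ex 405, em 460/530 nm) after 2 h at RT. HEK293T UAS-bla cells, 2500/well, were stimulated with 9-cis-RA at 500 or 100 nM final alongside test compound for 18 h at 37 C.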
# [10] = target: Thyroid hormone receptor beta (Homo sapiens) (UniProt P10828); assay: qHTS assay for small molecule antagonists of thyroid hormone receptor beta signaling (AID 588547; active = well fitted inhibition curve with a large enough effect in the signal ratio, with a control signal flat, not every such curve was filed as active; the % refers to the signal ratio); settings: TR-UAS-bla HEK293, beta-lactamase ratio, antagonist mode, 18 h
# Summary of the method: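 Inhibition of T3-driven (0.4nM final) beta-lactamase reporter activity was measured over 0.59 nM to 92 uM compound after 18 h at 37 C. The cells were GripTite HEK293 TR-UAS-bla in charcoal/dextran-stripped serum, with CCF4 ratio read-out and IC50 from Hill fits.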
# [11] = qHTS assay for environmental chemicals that activate the Aryl hydrocarbon Receptor (AhR) signaling pathway (AID 651777; active = well fitted curve in the direction sought with a large enough effect; an effect the other way counts as inactive or inconclusive; also: nearly all actives have a fitted effect of over 15% in size; also: potency is read from the fitted curve at half-maximal effect; as to activation: % of control where 0% means no effect); settings: 1A2-DRE human hepatoma cells, luciferase, 24 h; activation: stronger effect = higher value
# Summary of the method: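 1A2-DRE human hepatoma reporter line; 1,200 cells/well; cmpd or DMSO 24 h, 37 C/5% CO2; One-Glo 30 min RT; luciferase lum.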
# [12] = target: Peroxisome proliferator-activated receptor alpha (Homo sapiens) (UniProt Q07869); assay: qHTS assay for small molecule agonists of the peroxisome proliferator-activated receptor alpha (PPARalpha) signaling pathway (AID 651778; active = well fitted curve in the direction sought with a large enough effect; an effect the other way counts as inactive or inconclusive; also: % of control where 0% means no effect); settings: PathHunter PPARalpha complementation, chemiluminescence, 6 h; max response: stronger effect = higher value
# Peroxisome proliferator-activated receptor alpha (Homo sapiens), sequence (Q07869 whole entry, looked up): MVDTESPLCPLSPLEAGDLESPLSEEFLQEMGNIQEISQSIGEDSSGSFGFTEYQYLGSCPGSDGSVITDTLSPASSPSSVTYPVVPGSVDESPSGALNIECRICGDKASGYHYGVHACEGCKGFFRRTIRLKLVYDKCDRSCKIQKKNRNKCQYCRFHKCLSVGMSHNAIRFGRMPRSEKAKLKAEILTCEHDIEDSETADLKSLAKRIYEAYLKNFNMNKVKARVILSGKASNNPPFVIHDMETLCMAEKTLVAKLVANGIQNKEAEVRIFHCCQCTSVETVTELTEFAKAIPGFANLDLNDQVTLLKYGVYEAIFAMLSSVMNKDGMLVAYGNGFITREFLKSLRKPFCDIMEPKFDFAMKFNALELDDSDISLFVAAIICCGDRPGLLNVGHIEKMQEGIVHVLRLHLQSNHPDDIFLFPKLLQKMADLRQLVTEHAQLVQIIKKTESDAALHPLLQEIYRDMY
# Summary of the method: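 Chemiluminescence from complemented enzyme reported PPARalpha activation in cells after 6 hr of compound treatment at 37 C. The detection reagent was incubated for 60 min at room temperature, and compounds were scored as agonists.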
# [13] = qHTS assay for small molecule agonists of the antioxidant response element (ARE) signaling pathway measured by Nrf2-dependant transcriptional activity (AID 720636; active = well fitted curve in the direction sought with a large enough effect in the repeat runs; an effect the other way counts as inactive or inconclusive;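 also: HepG2 cells with an ARE-driven luciferase reporter; % of control where 0% means no effect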)
# Summary of the method: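 Cells: ARE-luc HepG2 with Nrf2-responsive luciferase. Medium contained 1% dialyzed FBS. Compound exposure lasted 16 hr at 37 C and 5% CO2, followed by ONE-Glo luciferase detection.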
# [14] = qHTS assay for small molecule agonists of the antioxidant response element (ARE) signaling pathway measured by Nrf2-dependant transcriptional activity - cell viability counter screen (AID 720653; active = well fitted curve in the direction sought with a large enough effect in the repeat runs; an effect the other way counts as inactive or inconclusive; also: % is scaled to controls: 0 for no effect and ±100 for the full control effect); settings: ARE-bla HepG2 viability, CellTiter-Glo ATP luminescence, 16 h; max response: stronger effect = lower value
# Summary of the method: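 Cytotoxicity counter screen: intracellular ATP quantified by CellTiter-Glo luminescence in the same ARE-bla HepG2 plates, after 16 h compound exposure and a 2 h beta-lactamase substrate step.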
# [15] = qHTS assay for cell viability of HEK293 cells (AID 743288; active = well fitted curve in the direction sought with a large enough effect; an effect the other way counts as inactive or inconclusive; also: % is scaled to controls: 0 for no effect and ±100 for the full control effect; nearly all actives have a fitted effect of over 50% in size); settings: ATP luminescence (CellTiter-Glo), 18 h; max response: stronger effect = lower value
# Summary of the method: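 Luminescent ATP quantitation served as the viability read-out. Cells (parental HEK293, 2,000/well) received compounds after at least 5 h at 37 C and were exposed for 18 h before a 30 min room-temperature reagent step.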
# [16] = target: Retinoic acid receptor RXR-alpha (Homo sapiens) (UniProt P19793); assay: qHTS assay for small molecule antagonists of retinoid X receptor alpha signaling (AID 588546); settings: HEK293T RXRa-UAS-bla, beta-lactamase ratio, antagonist mode;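 also: cells stimulated with 9-cis-retinoic acid as agonist; % is scaled to controls: 0 for no effect and ±100 for the full control effect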
# Summary of the method: as §1
# [17] = qHTS assay for small molecule activators of the p53 signaling pathway (AID 651743; active = well fitted activation curve with a large enough effect in the signal ratio, not every such curve was filed as active; the % refers to the signal ratio; also: series mostly up to about 92 µM; % of control where 0% means no effect); settings: HCT-116 p53RE-bla, beta-lactamase FRET ratio, 16 h; activation: stronger effect = higher value
# Summary of the method: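 Screen for p53 pathway agonists uses stably transfected p53RE-bla HCT-116 cells, 4,000 per well, treated 16 h at 37 C with compounds in DMSO.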
# [18] = qHTS assay for cell viability of the p53RE-bla HCT-116 cell line (AID 743292; active = well fitted curve in the direction sought with a large enough effect; an effect the other way counts as inactive or inconclusive; also: % is scaled to controls: 0 for no effect and ±100 for the full control effect; nearly all actives have a fitted effect of over 55% in size)
# Summary of the method: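 HCT-116 p53RE-bla cells seeded 4,000/well; 5 h at 37 C; compound (DMSO) added; 16 h at 37 C; CellTiter-Glo added, 30 min RT; luminescence read.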
# [19] = target: Peroxisome proliferator-activated receptor gamma (Homo sapiens) (UniProt P37231); assay: qHTS assay for small molecule agonists of peroxisome proliferator-activated receptor gamma signaling (AID 588536; active = well fitted curve in the direction sought with a large enough effect in the signal ratio, with a control signal flat, not every such curve was filed as active; the % refers to the signal ratio;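 also: 0% = DMSO basal wells and 100% = rosiglitazone at 2 µM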)
# Summary of the method: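 Ratiometric blue/green fluorescence (405 nm excitation; 460 and 530 nm emission) from CCF4-loaded HEK293 reporter cells serves as signal. Exposure to test compounds lasts 16 h at 37 C in medium containing 1% charcoal/dextran-treated serum.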
# [20] = target: Nuclear receptor subfamily 1 group I member 2 (Rattus norvegicus) (UniProt Q9R1A7); assay: qHTS assay for small molecule activators of the rat pregnane X receptor (rPXR) signaling pathway (AID 651751; call rule not given here; also: 0% is about no effect); settings: rPXR reporter cells, luciferase (One-Glo), 24 h
# Nuclear receptor subfamily 1 group I member 2 (Rattus norvegicus), sequence (Q9R1A7 whole entry, looked up): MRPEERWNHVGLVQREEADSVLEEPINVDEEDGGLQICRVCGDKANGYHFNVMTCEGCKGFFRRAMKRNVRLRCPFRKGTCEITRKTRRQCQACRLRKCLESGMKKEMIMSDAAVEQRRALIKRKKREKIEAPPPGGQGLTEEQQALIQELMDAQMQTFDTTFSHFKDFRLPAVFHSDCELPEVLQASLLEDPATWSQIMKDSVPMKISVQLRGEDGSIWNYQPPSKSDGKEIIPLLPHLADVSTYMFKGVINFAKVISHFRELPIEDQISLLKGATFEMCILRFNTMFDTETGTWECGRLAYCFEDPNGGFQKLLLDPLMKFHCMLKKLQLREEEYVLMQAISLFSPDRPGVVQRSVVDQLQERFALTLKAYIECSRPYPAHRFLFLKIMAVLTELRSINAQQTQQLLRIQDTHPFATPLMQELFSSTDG
compound,measurement,setting,value
CCNC(=O)NC(=O)/C(C#N)=N/OC,Potency,[1],inactive
same,Potency,[2],inactive
same,outcome,[3],inactive
same,max response,[4],9.94%
same,Potency,[5],inactive
same,Potency,[6],inactive
same,Potency,[7],inactive
same,Potency,[8],inactive
same,max response,[9],-2.66%
same,activity change % (negative = inhibition),[10],5.55% (inactive)
same,activation,[11],0.625% (inactive)
same,max response,[12],0.388% (inactive)
same,Potency,[13],inactive
same,max response,[14],-0.764% (inactive)
same,max response,[15],-16.3% (inactive)
CC(C)(C)C(=O)[C@@H](Oc1ccc(Cl)cc1)n1cncn1,Potency,[1],inactive
same,Potency,[2],inactive
same,outcome,[3],inactive
same,max response,[4],38.3%
same,Potency,[5],inactive
same,Potency,[7],inactive
same,Potency,[8],inactive
same,max response,[9],-6.66%
same,max response,[16],9.68% (inactive)
same,activity change % (negative = inhibition),[10],-10.6% (inactive)
same,activation,[17],0.216% (inactive)
same,activation,[11],5.12% (inactive)
same,max response,[12],-2.73% (inactive)
same,Potency,[13],inactive
same,max response,[14],0.855% (inactive)
same,max response,[15],-4.89% (inactive)
same,Potency,[18],inactive
Brc1c(Br)c(Br)c(Br)c(Br)c1Br,Potency,[1],inactive
same,Potency,[2],inactive
same,outcome,[3],inactive
same,max response,[4],-24.6%
same,Potency,[19],inactive
same,Potency,[5],inactive
same,Potency,[7],inactive
same,Potency,[8],inactive
same,max response,[9],-6.9%
same,max response,[16],0.275% (inactive)
same,activation,[17],2.23% (inactive)
same,activation,[11],2.18% (inactive)
same,max response,[12],-0.494% (inactive)
same,Potency,[13],inactive
same,max response,[15],-0.224% (inactive)
same,max response,[20],0.884% (inactive)
CCOP(=S)(OCC)Oc1cnc2ccccc2n1,Potency,[1],inactive
same,Potency,[2],inactive
same,outcome,[3],inactive
same,max response,[4],6.57%
same,Potency,[5],inactive
same,Potency,[8],inactive
same,max response,[9],6.33%
same,max response,[16],-25.5% (inactive)
same,activity change % (negative = inhibition),[10],-0.975% (inactive)
same,activation,[17],6.75% (inactive)
same,Potency,[11],35.5 µM (active)
same,max response,[12],-1.06% (inactive)
same,max response,[14],3.82% (inactive)
same,max response,[15],-3.73% (inactive)
same,Potency,[18],inactive
same,max response,[20],7.55% (inactive)
CCCCC(C#N)(Cn1cncn1)c1ccc(Cl)cc1 (stereo unspecified),Potency,[1],inactive
same,Potency,[2],inactive
same,outcome,[3],inactive
same,max response,[4],26.8%
same,Potency,[19],inactive
same,Potency,[7],inactive
same,Potency,[8],inactive
same,max response,[9],7.2% and 4.81%
same,max response,[16],3.27% (inactive) and 4.81% (inactive)
same,activity change % (negative = inhibition),[10],6.16% (inactive) and 3.62% (inactive)
same,activation,[17],-3.98% (inactive)
same,activation,[11],-0.211% (inactive)
same,max response,[12],-2.63% (inactive) and 1.11% (inactive)
same,Potency,[13],inactive
same,max response,[14],0.943% (inactive) and -1.27% (inactive)
same,max response,[15],-11.8% (inactive) and -12.8% (inactive)
O=C(NC(=O)c1c(F)cccc1F)Nc1ccc(OC(F)(F)C(F)OC(F)(F)F)c(Cl)c1 (stereo unspecified),Potency,[1],inactive
same,Potency,[2],inactive
same,outcome,[3],inactive
same,max response,[4],59.9%
same,Potency,[19],inactive
same,Potency,[6],inactive
same,Potency,[7],inactive
same,max response,[9],-11.8%
same,max response,[16],-13% (inactive)
same,activity change % (negative = inhibition),[10],12.3% (inactive)
same,max response,[12],0.139% (inactive)
same,Potency,[13],inactive
same,max response,[14],-4.81% (inactive)
same,max response,[15],-16.7% (inactive)
same,Potency,[18],inactive
same,max response,[20],1.96% (inactive)
